The campaign covered roughly 48,000 compounds. About 550 (1.1%) were called active. Not shown: some 4% with an inconclusive outcome. No stated cut-off is given here; in the data, active means potency below about 15 µM; inconclusive means mostly about 16 µM to 33 µM; inactive means weaker than that. The sample as a whole holds a higher share of actives than the screen did.
Target: Lysosomal acid glucosylceramidase (Homo sapiens) (UniProt P04062)
Test: Glucocerebrosidase;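 further: the screen sought inhibitors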
Settings: purified enzyme, resorufin glucoside fluorescence (screen aimed at inhibitors), 20 min
Excerpt: NCGC Assay Overview: Beta-glucocerebrosidase catalyzes the hydrolysis of beta-glucocerebroside to glucose and ceramide. The inherited deficiency of beta-glucocerebrosidase results in Gaucher disease, which is characterized by a wide variety of symptoms including hepatosplenomegaly, anemia, thrombocytopenia, bony lesions and bone marrow infiltration with characteristic storage cells, known as Gaucher cells. There are also forms of the disorder affecting the central nervous system. Patients with the same genotypes can manifest with diverse clinical presentations and it is believed that improper folding and trafficking of beta-glucocerbrosidase may contribute to the phenotypes observed. Low molecular weight molecules, acting as chaperones, may potentially restore trafficking of misfolded beta-glucocerebrosidase from the endoplasmic reticulum to the lysosomes, thereby enhancing functional lysosomal beta-glucocerebrosidase activity. Using normal beta-glucocerebrosidase, an assay was developed to screen for small molecule inhibitors that could potentially act as molecular chaperones on the mutant forms [developed with NIH investigator Dr. Ellen Sidransky's laboratory]. Two pro-fluorescent substrates were chosen for two screens against a small molecule library. One beta-glucocerebrosidase assay used Resorufin beta-D-Glucopyranoside (Marker Gene Technology Inc.), generating a red fluorescent product. The second assay used Fluorescein di-beta-D-Glucopyranoside, generating a blue fluorescent product. […] The IC50 values of Conduritol B Epoxide, a known glucocerebrosidase inhibitor, were determined to be 87.5 uM and 117 uM, respectively. The use of two difference pro-fluorescent substrates in the screens helped to eliminate false positives. All compounds were screened in a titration series resulting in AC50s (e.g., IC50s or EC50s).
NCGC Assay Protocol Summary: Both enzyme and substrate were diluted in buffer composed of 50mM citric acid/KH2PO4, 10mM sodium taurocholate and 0.01% tween-20 at pH 5.9. The final concentration of the enzyme was 0.2 nM in both assays. The compound library was titrated in 7 to 15 concentrations for the primary screens with a final concentration ranging from 0.6 nM to 50 uM. This particular assay protocol is for the "red" substrate, and it was performed in 1536-well plate format as follows: Red fluorescence substrate assay: 2 uL enzyme 23 nL compound 1 uL substrate (final concentration of 30 uM) Incubate at room temperature (RT) for 20 minutes Read the plate in Viewlux plate reader (Ex=548(7) and Em=600(10)).
Potency means the concentration at half of the fitted maximal effect.

Lysosomal acid glucosylceramidase (Homo sapiens), sequence (P04062 whole entry, looked up): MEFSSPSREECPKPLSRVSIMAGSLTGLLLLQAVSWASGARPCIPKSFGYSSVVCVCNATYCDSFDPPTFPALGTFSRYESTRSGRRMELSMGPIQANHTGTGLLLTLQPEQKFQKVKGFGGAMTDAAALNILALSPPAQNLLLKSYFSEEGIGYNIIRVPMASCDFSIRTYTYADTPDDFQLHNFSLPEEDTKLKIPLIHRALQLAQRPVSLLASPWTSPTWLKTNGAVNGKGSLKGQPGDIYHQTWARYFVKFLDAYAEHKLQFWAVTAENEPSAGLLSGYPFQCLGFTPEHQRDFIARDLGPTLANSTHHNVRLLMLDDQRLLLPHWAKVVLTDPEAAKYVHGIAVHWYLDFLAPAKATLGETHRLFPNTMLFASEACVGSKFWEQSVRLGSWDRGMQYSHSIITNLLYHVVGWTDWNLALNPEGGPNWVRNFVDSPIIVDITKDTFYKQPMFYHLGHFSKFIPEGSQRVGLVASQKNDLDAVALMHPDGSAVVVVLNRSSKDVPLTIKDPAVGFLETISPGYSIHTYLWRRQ

Potency, inactive:
COCc1nnc(NC(=O)CS(=O)(=O)Cc2ccccc2)s1 > 76.9 µM
CCN1C(=O)/C(=C\N2CCN(c3ccccc3)CC2)SC1=S 70.4 µM
CC1CCCCN1CC(=O)NCc1ccc2c(c1)OCO2 (centres undefined) > 76.9 µM
C=CCn1c(C(C)NC(=O)CC)nc2ccccc21 (centres undefined) > 76.9 µM
CN(Cc1ccccc1)Cc1ccccc1F > 76.9 µM
Cc1cc(C)nc(NC(=O)Nc2ccccc2C(F)(F)F)n1 > 76.9 µM
O=C(CSc1nnc(-c2ccccc2)o1)N1CCOCC1 > 76.9 µM
CCCn1c(SCC(=O)Nc2c(C)cccc2C)nnc1C(C)C > 76.9 µM
Cc1cc(C)n(-c2nc(SCC(=O)N3CCCC3)c3c4c(sc3n2)CCCC4)n1 > 76.9 µM
CC(C)N(C(=O)COC(=O)c1ccccc1C(=O)N1CCN(c2ccc(F)cc2)CC1)C(C)C > 76.9 µM
O=C(OCc1nnc(-c2ccccc2)o1)c1ccc2c(c1)C(=O)N(CCc1ccccc1)C2=O > 76.9 µM
O=S(=O)(Nc1ccccc1N1CCOCC1)c1ccc(Cl)s1 > 76.9 µM
O=C(Nc1cnccn1)c1cccnc1 > 76.9 µM
CCOC(=O)CSc1nnc(CNc2nc(-c3ccccc3)cs2)n1C > 76.9 µM
Cc1nc(SCC(=O)Nc2cc(C)on2)c2c(C)c(C)sc2n1 > 76.9 µM
COc1ccc(Cl)cc1NC(=O)C1CC(=O)N(c2ccc(F)cc2)C1 (centres undefined) > 76.9 µM
CCn1c(SCC(=O)c2ccc(Cl)s2)nnc1-c1cccs1 > 76.9 µM
Cc1ccc(C(C(=O)NCc2ccco2)N(CC2CCCO2)C(=O)Cn2nnc3ccccc32)cc1 (centres undefined) > 76.9 µM
Fc1ccc(OCc2nn3c(Cn4nnc5ccccc54)nnc3s2)cc1 > 76.9 µM
O=C(CSc1nnc(-c2ccco2)n1CC1CCCO1)c1ccccc1 (centres undefined) > 76.9 µM
O=C(Cn1nnc(-c2ccccc2)n1)NCc1ccccc1 > 76.9 µM
CC(=O)c1cccc(S(=O)(=O)N2CCC(n3nnc4cc(F)ccc43)CC2)c1 > 76.9 µM

Potency, active:
COc1ccc(C(CNC(=O)c2cccnc2SC)N2CCOCC2)cc1 (centres undefined) 15 µM
CCOc1cc(C2C(C(=O)OC)=CN(C3CCCC3)C=C2C(=O)OC)cc(Br)c1O 6.06 µM
